From PubChem BioAssay AID1159580 (chemical genetic matrix, 2015)
Several values for one entry are separate records, joined by “and”; a condition that tells them apart may be missing. Equal values may be shown once. Hit rate of the full screen: of about 5,500 compounds, about 2,000 (36%) were called active. Not shown: some 18% with an inconclusive outcome. Rule as the data show it: active = normalized growth mostly below about 0.91 (no sharp cut-off); inconclusive = no clear call, values can overlap the other calls; inactive = mostly above about 0.92. This is one part of the list.

Test: chemical genetic growth profiling, strain panel (AID 1159580);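 also: tested at 20 µM; growth read once vehicle control cultures reached saturation at 30 °C; 1 = growth at the plate median or of vehicle wells; lower values mean less growth of the strain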
Conditions: S. cerevisiae deletion strains, growth OD

Measured: normalized growth

C=C[C@@](C)(O)CCC1C(=C)C[C@H](O)C2C(C)(C)CCCC12C (some centres not stated)
active: locus YDR392W, strain spt3, hits give low values 0.628
inactive: locus YAL013W, strain DEP1, hits give low values 1.01 | locus YAL021C, strain ccr4, hits give low values 1.01 | locus YAL026C, strain drs2, hits give low values 0.972 | locus YAL030W, strain snc1, hits give low values 0.996 | locus YBL061C, strain skt5, hits give low values 0.988 | locus YBR009C, strain hhf1, hits give low values 0.986 | locus YBR021W, strain FUR4, hits give low values 0.998 | locus YBR023C, strain chs3, hits give low values 0.978 | locus YBR171W, strain sec66, hits give low values 0.976 | locus YBR229C, strain ROT2, hits give low values 1.01 | locus YBR231C, strain swc5, hits give low values 1 | locus YBR279W, strain paf1, hits give low values 0.998 | locus YCL011C, strain gbp2, hits give low values 0.991 | locus YCL016C, strain dcc1, hits give low values 0.971 | locus YCL029C, strain bik1, hits give low values 1.02 | locus YCL061C, strain MRC1, hits give low values 0.98 | locus YCL069W, strain vba3, hits give low values 0.999 | locus YCR088W, strain abp1, hits give low values 0.99 | locus YDL005C, strain med2, hits give low values 0.976 | locus YDL035C, strain GPR1, hits give low values 0.991 | locus YDL040C, strain nat1, hits give low values 0.997 | locus YDL074C, strain BRE1, hits give low values 0.974 | locus YDL101C, strain DUN1, hits give low values 1.01 | locus YDL134C, strain PPH21, hits give low values 1.01 | locus YDL185W, strain tfp1, hits give low values 1.02 | locus YDL192W, strain arf1, hits give low values 1.02 | locus YDR001C, strain nth1, hits give low values 0.989 | locus YDR069C, strain doa4, hits give low values 0.99 | locus YDR101C, strain arx1, hits give low values 1 | locus YDR137W, strain rgp1, hits give low values 0.859 | locus YDR150W, strain NUM1, hits give low values 1.01 | locus YDR159W, strain sac3, hits give low values 1.01 | locus YDR162C, strain NBP2, hits give low values 0.994 | locus YDR195W, strain ref2 1.05 | locus YDR297W, strain sur2, hits give low values 0.993 | locus YDR318W, strain mcm21, hits give low values 1.02 | locus YDR334W, strain swr1, hits give low values 0.993 | locus YDR335W, strain msn5, hits give low values 1.01 | locus YDR388W, hits give low values 1.02 | locus YDR502C, strain sam2, hits give low values 1.01 | locus YEL003W, strain gim4, hits give low values 1 | locus YEL037C, strain rad23, hits give low values 0.987 | locus YEL061C, strain CIN8 (second series), hits give low values 0.992 | locus YEL061C, strain CIN8, hits give low values 1.01 | locus YER015W, strain faa2, hits give low values 0.995 | locus YER016W, strain bim1, hits give low values 0.996 | locus YER110C, hits give low values 1.03 | locus YER111C, strain swi4, hits give low values 0.976 | locus YER155C, strain BEM2 (second series), hits give low values 1.01 | locus YER155C, strain BEM2, hits give low values 1.01 | locus YER167W, strain BCK2, hits give low values 1.01 | locus YFR010W, strain ubp6, hits give low values 1.01 | locus YGL078C, strain dbp3, hits give low values 1.02 | locus YGL086W, strain mad1, hits give low values 1.02 | locus YGL167C, strain pmr1, hits give low values 0.97 | locus YGL173C, strain kem1, hits give low values 0.974 | locus YGL227W, strain vid30, hits give low values 0.997 | locus YGL240W, strain doc1, hits give low values 1 | locus YGL248W, strain PDE1, hits give low values 1.01 | locus YGL253W, strain hxk2, hits give low values 0.984 | locus YGR078C, strain PAC10, hits give low values 1 | locus YGR135W, strain pre9, hits give low values 1 | locus YGR229C, strain SMI1, hits give low values 1 | locus YGR252W, strain gcn5, hits give low values 0.995 | locus YHR013C, strain ard1, hits give low values 1.02 | locus YHR027C, strain rpn1, hits give low values 1 | locus YHR030C, strain SLT2, hits give low values 1.01 and 0.934 | locus YHR079C, strain IRE1 (second series), hits give low values 1.02 | locus YHR079C, strain IRE1, hits give low values 0.955 | locus YHR094C, strain hxt1, hits give low values 1.02 | locus YHR129C, strain ARP1, hits give low values 1.01 | locus YHR142W, strain chs7, hits give low values 0.957 | locus YHR200W, strain rpn10, hits give low values 1.04 | locus YIL066C, strain RNR3, hits give low values 1.02 | locus YIL073C, strain SPO22, hits give low values 1.06 | locus YIL125W, strain kgd1, hits give low values 1.02 | locus YIR030C, strain dcg1, hits give low values 1.02 | locus YJL092W, strain hpr5, hits give low values 0.993 | locus YJL095W, strain BCK1 (second series), hits give low values 0.992 | locus YJL095W, strain BCK1, hits give low values 0.999 and 0.952 | locus YJL115W, strain asf1, hits give low values 0.99 | locus YJL129C, strain trk1, hits give low values 0.966 | locus YJL134W, strain LCB3, hits give low values 1.01 | locus YJL154C, strain vps35, hits give low values 0.997 | locus YJL164C, strain tpk1, hits give low values 0.982 | locus YJL166W, strain qcr8, hits give low values 0.981 | locus YJL168C, strain set2, hits give low values 1.03 | locus YJL187C, strain SWE1 (second series), hits give low values 1 | locus YJL187C, strain SWE1, hits give low values 0.991 | locus YJR043C, strain POL32, hits give low values 0.997 | locus YJR066W, strain TOR1, hits give low values 0.923
